These results are taken from PubChem BioAssay AID1259319 (Sanford-Burnham Center for Chemical Genomics, 2017).

Out of some 3,000 compounds screened, about 1,800 (60%) were called active. So high a share suggests a set chosen from earlier hits. Not all results are given here. Values without a mark were called inactive.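 The calls were made as follows: active = activation at or above a set limit, or at least 3 SD above the negative control mean; inactive = the rest.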

For this assay, the target named is Nuclear receptor subfamily 1 group D member 1 (Homo sapiens) (UniProt P20393). As to the kind of experiment: modulators of Rev-erb alpha DNA binding, confirmation, biochemical, FITC-DNA, fluorescence polarization, single point (AID 1259319).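 Also: 0% = 35 nM protein with DMSO and 100% = 750 nM protein high control.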 As to conditions: 90 min, at 25 µM, stronger effect = higher value. (Polarisation of emitted light reports the rotation of a fluorescent probe.)
Nuclear receptor subfamily 1 group D member 1 (Homo sapiens), sequence (P20393 whole entry, looked up): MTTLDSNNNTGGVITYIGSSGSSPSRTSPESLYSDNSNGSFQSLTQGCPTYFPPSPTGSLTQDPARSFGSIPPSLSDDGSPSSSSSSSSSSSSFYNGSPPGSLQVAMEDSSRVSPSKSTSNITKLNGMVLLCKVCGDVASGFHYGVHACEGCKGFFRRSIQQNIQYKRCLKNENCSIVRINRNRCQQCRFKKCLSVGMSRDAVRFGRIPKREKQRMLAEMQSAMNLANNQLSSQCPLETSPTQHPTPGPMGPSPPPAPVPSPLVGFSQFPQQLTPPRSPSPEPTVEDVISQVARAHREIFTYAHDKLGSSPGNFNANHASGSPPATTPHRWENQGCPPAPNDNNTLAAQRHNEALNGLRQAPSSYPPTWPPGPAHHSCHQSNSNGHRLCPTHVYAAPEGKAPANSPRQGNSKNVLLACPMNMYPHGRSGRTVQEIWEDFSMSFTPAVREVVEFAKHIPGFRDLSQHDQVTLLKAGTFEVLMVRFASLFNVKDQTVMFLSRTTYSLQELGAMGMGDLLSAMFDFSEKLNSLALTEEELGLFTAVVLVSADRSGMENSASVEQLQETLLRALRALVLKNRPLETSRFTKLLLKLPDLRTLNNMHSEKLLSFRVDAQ
Turning to `CC(=O)c1cc(C#N)c(SCC(=O)Nc2nccs2)nc1C`, the activation is 29% (active). Take `COc1ccc(-c2csc(NC(=O)c3ccc(N4C(=O)CCC4=O)cc3)n2)cc1OC`: the activation was 16.5%.

For `Cc1cccc(Nc2nc3c(S(=O)(=O)c4ccccc4)nnn3c3ccccc23)c1C`, the activation was 15.8%. The figure for `COc1ccc(-c2c(C)cc3oc(=O)cc(-c4ccccc4)c3c2C)cc1C=O` is 8.9%. The figure for `COc1ccc(CNC(=O)c2nnn(CC(=O)Nc3cc(C)cc(C)c3)c2N)cc1` is 21.9% (active). As for `c1ccc(-c2cc(-c3nnc4sc(-c5ccccn5)nn34)[nH]n2)cc1`, the activation is 26.1% (active). In the case of `COc1cc(OC)c(N2CC(C(=O)Nc3cc(Cl)ccc3N3CCOCC3)CC2=O)cc1Cl` (configuration not stated), the activation is 1.79%. The figure for `Cc1cc2cc3c(cc2nc1SCC(=O)Nc1c(C)cccc1C)CCC3` is 16.2%; for `CCN1/C(=C\c2ccc3ccccc3[n+]2CC)Sc2cc(C)ccc21` it is 67.5% (active); for `CCCCNC(=O)CSc1nc2n[nH]c(C)c2c(=N)n1-c1cccc(Cl)c1C` it is 26.6% (active).

In the case of `CCc1ccccc1NC(=O)c1cc(-c2ccc3c(c2)OCO3)on1`, the activation is 10.4%.

Take `O=C(COc1ncnc2c(Cl)cc(Cl)cc12)N1CCN(S(=O)(=O)c2ccccc2)CC1`: the activation was 14.4%.

As for `COc1ccc(-c2nn(C)c(=O)c3ccccc23)cc1NC(=O)COc1ccccc1`, the activation is 33.9% (active). The figure for `CCOc1ccc(-c2nnc3ccc(SC)nn23)cc1` is 26% (active); for `COc1ccc(-c2csc3ncnc(N4CCN(S(=O)(=O)c5ccccc5C#N)CC4)c23)cc1` it is 14.6%; for `COc1cccc(-n2c(SCC(=O)c3c[nH]c4ccccc34)nc3ccccc3c2=O)c1` it is 30.8% (active). The figure for `Cc1ccc(C(=O)Nc2nnc(-c3cccs3)s2)cc1C` is -3.7%; for `NC(N)=Nc1nc2ccc(Br)cc2c(=O)[nH]1` it is 21.2% (active). In the case of `COC(=O)c1c(NC(C)=O)sc(C(=O)Nc2ccccc2OC)c1C`, the activation was 9.45%.

For `c1ccc(CSc2ncnc3c2sc2nc(N4CCOCC4)c4c(c23)CCCC4)cc1`, the activation is 93.6% (active).

With `CCc1ccc2c(c1)cc(CN(C(=S)Nc1ccccc1Cl)C1CC1)c1nnnn12`, the activation is 2.01%.

On to `COc1ccc(-n2ncc3c(N4CCc5ccccc54)ncnc32)cc1`, for which the activation was 40.6% (active). Take `CCn1c(SCC(=O)Nc2cccc(F)c2)nnc1-c1cc2cc(Br)ccc2o1`: the activation was 26.2% (active). On to `N#Cc1c(N)nc2c3c(sc(=N)c2c1N)NC(=O)CC3c1ccccc1Cl` (configuration not stated), for which the activation is 35% (active).

As to `COc1ccc(Cc2nnc(NC(=O)c3ccc(OC)cc3OC)s2)cc1`, the activation was 9.03%.

Regarding `CC(C)Cn1c(CN(Cc2ccccc2)Cc2ccccc2)nc2c1c(=O)n(C)c(=O)n2C`, the activation was 48.3% (active). In the case of `COC(=O)c1ccc(NC(=O)c2cc(Cl)ccc2OC)cc1` it was 32.8% (active); in that of `COc1cc(OC)cc(-c2c(C#Cc3ccsc3)c3cc(-c4ccc(SC)cc4)ccc3n2C)c1`, 32.1% (active); in that of `Cc1cc(NC(=O)CSc2nc(C(C)C)nc3sc4c(c23)CCC(C)C4)no1` (configuration not stated), 30.8% (active). In the case of `COc1ccc(S(=O)(=O)N2CCOCC2)cc1C(=O)Nc1nc2ccccc2s1` it was 20.7% (active); in that of `C=CCn1c(=NC(=O)c2ccc(S(=O)(=O)N3CCCC3)cc2)sc2cc(NC(C)=O)ccc21`, 34.3% (active); in that of `CCOc1ccc(NC(=O)CSc2ncnc3c2sc2ccccc23)cc1`, 107% (active). In the case of `Cc1cc(N/C=C\C(=O)c2ccc(Cl)c(Cl)c2)no1` it was 4.17%. Take `CCN1C(=O)/C(=C\N2CCN(c3cccc(Cl)c3)CC2)SC1=S`: the activation is 204% (active). With `O=C(NCc1ccc(Cl)cc1)c1cc2c(nc3sccn32)s1`, the activation was 19.2% (active). `COc1cc(Cl)c(C)cc1NC(=O)COC(=O)c1cc(SC)ccc1Cl`: the activation is 23.3% (active). In the case of `S=c1nccc(-c2cc(Cl)sc2Cl)[nH]1` it was 36.6% (active); in that of `Cc1cc(Br)cn2c(Cc3ccccc3C(F)(F)F)c(-c3ccc(Cl)cc3)nc12`, 7.64%; in that of `Cc1ccc(NS(=O)(=O)c2cc3c(cc2Br)NC(=O)CO3)cc1C`, 5.15%. The figure for `CCCc1nc(SCC(=O)Nc2ccc(S(=O)(=O)N(C)C)cc2)c2ccccc2n1` is 18.2% (active). In the case of `CCOC(=O)c1ccc(NC(=S)N2CCN(c3ccccn3)CC2)cc1` it was 12.8%; in that of `COc1ccc(CCNc2nc3ccc(C)cc3n3cnnc23)cc1OC`, 2.71%. As to `COc1ccccc1N1CCN(CC(=O)Nc2ccnn2C2CCCC2)CC1`, the activation is -5.83%.

Regarding `COc1ccc(CCNC(=O)CSc2nc(-c3ccc(OC)c(OC)c3)ccc2C#N)cc1`, the activation is 37% (active). In the case of `N#Cc1ccccc1Sc1ccccc1C(=O)OCC(=O)NC1CCCCC1`, the activation was 35.9% (active). For the compound `O=C(COC(=O)c1cccc(Br)c1)Nc1cccc2c1C(=O)c1ccccc1C2=O`, the activation is 18.5% (active). The figure for `Cc1ccc(-n2nc3cc(C)c(NC(=O)c4cccnc4)cc3n2)cc1` is 0.139%; for `CN(C)c1ccc(/C=C2\NC(=S)N(Cc3ccccc3)C2=O)cc1` it is 37.3% (active). In the case of `CCC(C)C1(C2CCCC2)NC(=O)NC1=O` (configuration not stated) it was -1.67%; in that of `COc1ccc(S(=O)(=O)N2CCN(c3ncnc4c(-c5ccccc5)nsc34)CC2)cc1`, 8.1%; in that of `Cc1cc(C(C)(C)C)n2nc(C)c(-c3ccccc3)c2n1`, 4.3%. The figure for `Cc1cccc(N(CC(=O)Nc2ccc(-c3nc4ccc(C)cc4s3)cc2)S(C)(=O)=O)c1` is 22.1% (active).
